Where “and” joins values, the source holds several entries; their conditions need not be identical. Equal entries are not always repeated. A number with no mark means an inactive call. Results filed as inconclusive are left out. Some structures have more than one record in an assay (separate samples or runs), and their calls can disagree. Calls of active or inactive are those of the source. Unless noted, calls follow the shape of the dose curve; as a rule, active = well fitted curve in the direction sought with a large enough effect; inconclusive = small, poorly fitted or top-dose-only effect, or another doubt; inactive = no such curve, though single readings can be large; an effect the other way counts as inactive or inconclusive.
Tests used:
[1] = Drug repurposing screens with cells derived from glioblastoma tumor samples (AID 1345199); details: GBM patient neurospheres viability, ATP luminescence, 48 h; for Potency: tumour line A; also: potency is read from the fitted curve at half-maximal effect; as to activity, negative = cell killing: % is scaled to controls: 0 for no effect and ±100 for the full control effect; as to all read-outs here: nearly all actives have a fitted effect of over 40% in size
Summary of the method: (§1)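 Four patient lines of CD133+ GBM neurospheres were screened at several concentrations; hits were retested in those lines plus three slower-growing GBM lines, using 48-hour treatment and ATP-based viability.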

astro = control astrocytes; test: as above; details: viability, ATP luminescence, 48 h; series mostly up to 45.9 µM
Summary of the method: as §1

[2] = molecular target: Nuclear receptor subfamily 1 group I member 2 (Rattus norvegicus) (UniProt Q9R1A7); test: qHTS assay for small molecule activators of the rat pregnane X receptor (rPXR) signaling pathway (AID 651751; call rule not given here; also: 0% is about no effect); details: rPXR reporter cells, luciferase (One-Glo), 24 h
[3] = qHTS assay for small molecule activators of the human pregnane X receptor (PXR) signaling pathway (AID 720659; call rule not given here; also: 0% is about no effect); details: DPX-2 HepG2 CYP3A4-luciferase, 24 h; series mostly up to 92.3 µM
[4] = qHTS assay to identify inhibitors of the type 1 interferon - major histocompatibility complex class I in skeletal muscle: Counter screen cell viability and HiBit confirmation (AID 1347412); details: iHSKM muscle cells + IFN-b, HiBiT or CellTiter-Glo, 24 h; also: nearly all actives have a fitted effect of over 60% in size; also: potency is read from the fitted curve at half-maximal effect; as to activity change, negative = inhibition: % is scaled to controls: 0 for no effect and ±100 for the full control effect
Summary of the method: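 Luminescence read-out: Nano-Glo HiBiT lytic signal from C-terminally HiBiT-tagged HLA-B in CRISPR-edited human myoblasts, plus CellTiter Glo ATP as viability counter screen. IFN-beta 4.0 ng/ml; 24 hrs treatment at 37 C, 5% CO2.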

[5] = at 45.9 µM (top of the series), tumour line B
[6] = at 45.9 µM (top of the series), tumour line D
[7] = at 46.1 µM (top of the series), tumour line C

Sequence of Nuclear receptor subfamily 1 group I member 2 (Rattus norvegicus) (Q9R1A7 whole entry, looked up): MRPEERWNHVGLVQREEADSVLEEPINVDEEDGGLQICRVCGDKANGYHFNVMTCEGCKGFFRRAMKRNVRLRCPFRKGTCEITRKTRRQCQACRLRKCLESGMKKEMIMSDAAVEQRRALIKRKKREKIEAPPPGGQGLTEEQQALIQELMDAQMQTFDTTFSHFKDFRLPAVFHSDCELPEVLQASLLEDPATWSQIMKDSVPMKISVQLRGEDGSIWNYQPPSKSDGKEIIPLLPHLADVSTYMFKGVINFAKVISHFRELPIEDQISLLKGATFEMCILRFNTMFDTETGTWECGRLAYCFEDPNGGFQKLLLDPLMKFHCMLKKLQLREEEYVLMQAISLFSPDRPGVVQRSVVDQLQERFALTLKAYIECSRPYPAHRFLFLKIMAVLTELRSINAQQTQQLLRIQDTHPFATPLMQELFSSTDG

Q: With CC(C)(C)NC(=O)[C@H]1CC[C@H]2[C@@H]3CC=C4C=C(C(=O)O)CC[C@]4(C)[C@H]3CC[C@]12C as the compound, how does the activity, negative = cell killing [1, 5] read?
A: -3.87%

Q: What about the activity, negative = cell killing [1, 6] of the same compound?
A: 0.505%

Q: And the activity, negative = cell killing [1, 7]?
A: -11%

Q: What about the Potency (astro) of the same compound?
A: inactive

Q: Which Potency (astro) does the source give for C/C=C1\NC(=O)[C@H]2CSSCC/C=C/[C@H](CC(=O)N[C@H](C(C)C)C(=O)N2)OC(=O)C(C(C)C)NC1=O (some centres not stated) here?
A: 0.708 µM (active)

Q: What does the source list for CCCCCCCCCCCCCCCCCC(=O)OCCO?
A: activity, negative = cell killing [1, 5]: -18.6%; activity, negative = cell killing [1, 6]: -21.2%; activity, negative = cell killing [1, 7]: -6.14%; Potency (astro): inactive

Q: For CC1=C(C(=O)OCCN(Cc2ccccc2)c2ccccc2)C(c2cccc([N+](=O)[O-])c2)C(P2(=O)OCC(C)(C)CO2)=C(C)N1 (configuration not stated), which activity, negative = cell killing [1, 5] is on record?
A: 19%

Q: What about the Potency (astro) of the same compound?
A: inactive

Q: Which activity, negative = cell killing [1, 5] does the source give for O=S(O)CO here?
A: 4.97%

Q: What about the activity, negative = cell killing [1, 6] of the same compound?
A: -2.6%

Q: What about the activity, negative = cell killing [1, 7] of the same compound?
A: -1.44%

Q: What about the Potency (astro) of the same compound?
A: inactive

Q: What does the source list for CCOc1ccc(N=C(C)Nc2ccc(OCC)cc2)cc1?
A: activity, negative = cell killing [1, 5]: -12.2%; activity, negative = cell killing [1, 7]: -2.07%; Potency [1]: 11.2 µM (active); Potency (astro): inactive

Q: Which activity, negative = cell killing [1, 5] does the source give for COC(C)=O here?
A: -2.89%

Q: What about the activity, negative = cell killing [1, 6] of the same compound?
A: 6.97%

Q: And the activity, negative = cell killing [1, 7]?
A: 7.29%

Q: What about the Potency (astro) of the same compound?
A: inactive

Q: And the max response [2]?
A: 5.57%

Q: What about the outcome [3] of the same compound?
A: inactive

Q: Which activity, negative = cell killing [1, 5] does the source give for O.O=C([O-])CC([S-])C(=O)[O-].[Au+].[Na+].[Na+] (configuration not stated) here?
A: -5.96%

Q: What about the activity, negative = cell killing [1, 6] of the same compound?
A: 2.25%

Q: What about the activity, negative = cell killing [1, 7] of the same compound?
A: 15.2%

Q: What about the Potency (astro) of the same compound?
A: inactive

Q: For CC(CC(c1ccccc1)c1ccccc1)NC(C)(C)C (configuration not stated), which Potency (astro) is on record?
A: inactive

Q: Which activity change, negative = inhibition ([4]; Viability, at 45.9 µM (top of the series)) does the source give for NC(=O)c1cnc(N[C@@H]2CCCC[C@@H]2N)nc1Nc1cccc(-n2nccn2)c1 here?
A: -17.1%

Q: With C[N+](C)(CCCCCC[N+](C)(C)C1c2ccccc2-c2ccccc21)C1c2ccccc2-c2ccccc21 as the compound, how does the Potency (astro) read?
A: inactive

Q: With N#Cc1ccnc(Nc2cc(C3CCN(C4COC4)CC3)cc(N3CCC(F)(F)C3)n2)c1 as the compound, how does the Potency ([4]; HiBiT) read?
A: 3.52 µM (active)

Q: Which activity, negative = cell killing [1, 5] does the source give for CCCCCCCC/C=C\CCCCCCCC(=O)OC[C@@H](O)[C@H]1OC[C@H](O)[C@H]1O here?
A: -4.65%

Q: And the activity, negative = cell killing [1, 6]?
A: 1.42%

Q: And the Potency (astro)?
A: inactive

Q: What about the max response [2] of the same compound?
A: 1.88%

Q: And the outcome [3]?
A: inactive

Q: For CC#CCC(C)[C@H](O)/C=C/[C@@H]1[C@H]2c3cccc(CCCC(=O)O)c3O[C@H]2C[C@H]1O (some centres not stated), which activity, negative = cell killing [1, 5] is on record?
A: -5.83%

Q: And the activity, negative = cell killing [1, 6]?
A: 2.53%

Q: And the activity, negative = cell killing [1, 7]?
A: -26.2%

Q: And the Potency (astro)?
A: inactive

Q: Which Potency (astro) does the source give for COc1cc([C@@H]2c3cc4c(cc3C(O[C@@H]3O[C@@H]5COC(c6cccs6)O[C@H]5[C@H](O)[C@H]3O)C3COC(=O)[C@@H]32)OCO4)cc(OC)c1O (some centres not stated) here?
A: 12.6 µM (active)

Q: With CO[C@@H]1[C@@H](O[C@@H]2O[C@H](C)[C@@H](O[C@H]3C[C@@](C)(O)[C@@H](OC(=O)CC(C)C)[C@H](C)O3)[C@H](N(C)C)[C@H]2O)[C@@H](CC=O)C[C@@H](C)[C@@H](O)/C=C/C=C/C[C@@H](C)OC(=O)C[C@H]1O as the compound, how does the activity, negative = cell killing [1, 6] read?
A: -21.1%

Q: And the activity, negative = cell killing [1, 7]?
A: -11.8% and -30.6%

Q: What about the Potency [1] of the same compound?
A: 12.6 µM (active)

Q: What about the Potency (astro) of the same compound?
A: inactive

Q: What does the source list for CCCCCCCCCCCCCCCC(=O)OC[C@H](O)[C@H]1OC(=O)C(O)=C1O?
A: activity, negative = cell killing [1, 5]: -21.6%; activity, negative = cell killing [1, 6]: -24.1%; Potency (astro): inactive

Q: What does the source list for O=C(O)c1cccc(/C=C2/C[C@@H]3[C@@H](/C=C/[C@@H](O)C4CCCCC4)[C@H](O)C[C@@H]3O2)c1?
A: activity, negative = cell killing [1, 5]: -4.9%; activity, negative = cell killing [1, 6]: -11.8%; activity, negative = cell killing [1, 7]: -8.79%; Potency (astro): inactive

Q: Which results are given for N[C@@H](C(=O)N[C@H]1C(=O)N2C(C(=O)O)=C(Cl)CC[C@H]12)c1ccccc1?
A: activity, negative = cell killing [1, 5]: 3.07%; activity, negative = cell killing [1, 6]: -6.14%; activity, negative = cell killing [1, 7]: -12.4%; Potency (astro): inactive

Q: Which activity, negative = cell killing [1, 5] does the source give for O=C(Cn1c(=O)sc2ccc(Cl)cc21)N1CCN(CCO)CC1 here?
A: -0.42%

Q: And the activity, negative = cell killing [1, 6]?
A: -6.64%

Q: What about the activity, negative = cell killing [1, 7] of the same compound?
A: 15.7%

Q: And the Potency (astro)?
A: inactive

From PubChem BioAssay (NCATS)
